Screening data deposited in PubChem BioAssay by National Center for Advancing Translational Sciences (NCATS).
HTT aggregate – qHTS Multiplex Assay to Identify Dual Action Probes in a Cell Model of Huntington: Aggregate Formation (GFP); AID 1688, 2009; Potency, µM (top dose mostly 46.1 µM), inactives show top-dose activity change, negative = inhibition, hits mostly inhibitors; 1.1% of 220,000 active; PC12 HttQ103-GFP aggregates, Acumen cytometry, 40 h; note: % is set by controls: 0 for no effect and ±100 for the full control effect; nearly all actives have a fitted effect of over 60% in size
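Steps: seed 1500 PC12 HTTQ103-GFP cells/well; add tebufenozide, 100 nM final; add compound titration; add ATPLite reagent; quantify GFP aggregates by laser scanning cytometry.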
TSG101-PTAP inh – qHTS Assay for Iinhibitors of HIV-1 Budding by Blocking the Interaction of PTAP/TSG101 | Tumor susceptibility gene 101 protein (Homo sapiens), Q99816 | Fluorescence polarization, FITC-PTAP peptide / Tsg101 binding | Potency, µM (top dose mostly 115 µM), for the others: top-dose activity change, negative = inhibition, usual class: inhibitors | 340,000 tested, under 10 active | AID 493005, 2010; active = well fitted inhibition curve with a large enough effect in the main read-out, with a control signal flat, not every such curve was filed as active; inconclusive = small, poorly fitted or top-dose-only effect, or effect the other way, or a change in a side signal; inactive = no such curve, though single readings can be large or run the other way; note: % of control where 0% means no effect
Target sequence (Q99816 whole entry, looked up): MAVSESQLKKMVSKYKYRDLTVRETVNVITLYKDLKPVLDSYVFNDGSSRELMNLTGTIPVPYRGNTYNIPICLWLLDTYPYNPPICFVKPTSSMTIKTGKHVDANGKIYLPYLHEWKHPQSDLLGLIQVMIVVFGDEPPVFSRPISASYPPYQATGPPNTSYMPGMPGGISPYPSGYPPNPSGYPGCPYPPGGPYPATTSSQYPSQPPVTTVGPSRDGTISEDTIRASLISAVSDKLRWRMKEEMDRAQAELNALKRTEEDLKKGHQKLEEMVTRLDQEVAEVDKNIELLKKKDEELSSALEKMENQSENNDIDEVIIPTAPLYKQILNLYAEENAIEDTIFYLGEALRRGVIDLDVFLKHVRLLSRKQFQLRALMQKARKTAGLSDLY
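Compounds were pin-transferred onto Tsg101 binding domain (10 uM final) in HEPES pH 7.5 buffer, then FITC-PTAP peptide was added at 50 nM final. After 20 min at RT, polarization reported peptide displacement across a qHTS concentration series.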
Epigenetic reg – Quantitative High-Throughput Screen for Regulators of Epigenetic Control | murine LDR cells, GFP reporter derepression, 30 h | Potency, µM (doses to about 53.9 µM), for inactives: at the highest dose GFP activation, actives largely listed as activators | 0.2% of 280,000 active; note: % of control where 0% means no effect; nearly all actives have a fitted effect of over 60% in size
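In this reporter-derepression format, murine cells bearing a silenced integrated CMV-GFP locus incubate with test compound (30 h, 37 C), then are washed and imaged; fluorescent objects of 20–120 um count as induced cells.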
HTT cytoprotect – qHTS Multiplex Assay to Identify Dual Action Probes in a Cell Model of Huntington: Cytoprotection (ATP). PC12 HTT-Q103 induced, cytoprotection, ATP luminescence, 40 h. Potency, µM (highest dose often 56.4 µM), for inactives: cytoprotection (ATP increase), hits mostly activators. 0.14% of 230,000 active. AID 1471, 2008; note: % of control where 0% means no effect; nearly all actives have a fitted effect of over 45% in size
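Readout: ATPlite luminescence (ATP level). Model: stable PC12, inducible Htt exon1 Q103-GFP. Inducer: tebufenozide, 100 nM final. Compounds: dose series. No G418 in medium.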
Anesthetic bind – qHTS Assay for Identification of Novel General Anesthetics | Ferritin light chain (Equus caballus), P02791 | apoferritin/1-aminoanthracene competitive binding, fluorescence | Potency, µM (highest dose often 77.5 µM), for the others: at the highest dose activity change, negative = displacement, most hits filed as inhibitors | 0.074% of 350,000 active; note: % is set by controls: 0 for no effect and ±100 for the full control effect; nearly all actives have a fitted effect of over 20% in size
Target sequence (P02791 2-175 limits assumed): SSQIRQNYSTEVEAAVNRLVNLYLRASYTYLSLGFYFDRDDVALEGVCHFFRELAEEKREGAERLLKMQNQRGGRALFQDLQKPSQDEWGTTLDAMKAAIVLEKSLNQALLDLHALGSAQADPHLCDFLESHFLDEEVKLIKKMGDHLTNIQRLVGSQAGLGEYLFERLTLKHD
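Read-out: endpoint 1-AMA fluorescence, excitation 380 nm and emission 535 nm, after compounds sit 10 min at room temperature with 10 uM horse-spleen apoferritin in 50% saturated 1-AMA/PBS. Values come from four-parameter Hill fits.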
PINK1 expr mod – A Quantitative High throughput Screen to Identify Chemical Modulators of PINK1 Expression; Potency, µM (doses to about 76.6 µM), for the others: top-dose activation (PINK1 increase), usual class: activators; 0.2% of 410,000 active; PINK1 immunofluorescence, high-content cytometry, 24 h; active = well fitted activation curve with a large enough effect; inconclusive = small, poorly fitted or top-dose-only effect; cell line not stated here; note: % of control where 0% means no effect; nearly all actives have a fitted effect of over 65% in size
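A stable cell line was treated with compounds at 5 concentrations for 24 hours, with CCCP as control. PINK1 levels and mitochondrial localization were measured by immunofluorescence with mitochondrial, cell and nuclear markers after fixation, read by laser-scanning cytometry.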
* marks the source's active call; other numbers are inactive results; ? = inconclusive; . = no result given; [ ] = remark or other dose. The entries come from a sample that favours hits as a whole. Unless noted, calls come from the whole dose curve; as a rule, active = well fitted curve in the direction sought with a large enough effect; inconclusive = small, poorly fitted or top-dose-only effect, or another doubt; inactive = no such curve, though single readings can be large; an effect the other way counts as inactive or inconclusive. Potency is the fitted concentration of half-maximal effect.

SMILES	HTT aggregate	TSG101-PTAP inh	Epigenetic reg	HTT cytoprotect	Anesthetic bind	PINK1 expr mod
O=C(CSc1c2c(nc3ccccc13)CCC2)N1CCCC1	?	-9%	7%	10µM*	-13%	0%
O=C(Cc1ccc(OCCC2CCCCC2)cc1)NO	.	.	.	.	.	2%
C/C(=N/NC(=O)c1ccncc1)c1cc2ccc(O)cc2oc1=O	13µM*	?	0%	22%[10 µM]	664%	0%
O=C(Cn1cccn1)N1CCOc2c(cc(-c3ncc(C(F)(F)F)cc3Cl)cc2OCC2CCCO2)C1 (centres undefined)	.	.	.	.	.	0%
COc1ccc(C(=O)NNC(=S)NC(=O)c2cc(-c3ccccc3)nc3ccccc23)cc1	28µM*	-3%	0%	?	-23%	-2%
Cc1nc2ncnn2c(N2CCCC(C(=O)Nc3ccc4c(c3)CCC4)C2)c1C (centres undefined)	10µM*	-11%	-4%	-2%[10 µM]	?	13%[38.3 µM]
COC(=O)c1ccccc1C(=O)NCC1Cc2cc(-c3nc(C)cnc3C)ccc2O1 (centres undefined)	.	.	.	.	.	0%
O=C(Nc1ccc(Cl)c(Cl)c1)Nc1nnc(CSc2ccccc2)s1	2.8µM*	-2%	-3%	26%[10 µM]	-3%	10µM*
O=C(Nc1ccc(F)cc1)c1cc(S(=O)(=O)N2CCOCC2)cs1	.	-3%	.	.	-8%	0%
COc1ccccc1NC(=O)C1CCN(C(=O)c2sc3nc[nH]c(=O)c3c2C)CC1	.	.	0%	.	-12%	1%
CC(=O)Nc1nnc(-c2ccc3c(c2)CCCC3)o1	-14%	-1%	1%	-45%	-23%	0%
Fc1ccc(Nc2ncnc3sc4c(c23)CCC4)cc1F	10µM*	0%	1%	-18%[10 µM]	-9%	2%
COc1ccc(NC(=S)N(CCCN2CCOCC2)Cc2cn(C)c3ccccc23)cc1	?	57%	0%	-41%[10 µM]	-8%	0%
CC(C(=O)N1CCCCC1)N1C(=O)c2ccccc2C1=O (centres undefined)	32µM*	-4%	1%	3%	-13%	0%
Cc1nc2ccccc2cc1OCc1ccc(Cl)cc1	7.9µM*	4%	-1%	.	-16%	-5%
Cc1ccc(C(=O)Nc2ncc([N+](=O)[O-])s2)cc1	.	-5%	.	.	4%	35µM*
CC/C(=N\NC(=O)CSCc1ccccc1Cl)c1ccc2c(c1)OCCO2	-26%	-2%	-3%	-3%[10 µM]	?	8%
O=C(N/N=C/c1cc(Br)ccc1O)c1ccccc1Cl	4µM*	-3%	3%	.	-13%	4%
CCOC(=O)N1CC=C2C(C#N)=C(N)C(C#N)(C#N)[C@H](c3ccccc3OCC)[C@H]2C1	-17%	.	5%	14%	-12%	17%[38.3 µM]
O=C1c2cccc3c(Nc4ccccc4Cl)c([N+](=O)[O-])cc(c23)C(=O)N1CCO	10µM*	0%	-1%	-74%	?	2%
O=C(Nc1cc(S(=O)(=O)N2CCOCC2)ccc1N1CCCCC1)c1ccccc1	.	-4%	.	.	.	1%
COc1ccccc1C1CN(CCNC(=O)[C@@H]2CSC(=O)N2)Cc2ccccc2O1 (some centres undefined)	.	.	.	.	.	-1%
Cc1ccc(C(=O)COC(=O)CNS(=O)(=O)c2ccc(C)cc2)cc1	.	-2%	.	.	?	-1%
Cc1ccc2c(C(=O)N3CCN(c4ccccc4)CC3)cc(-c3cccnc3)nc2c1C	10µM*	-4%	2%	1%[10 µM]	-3%	-1%
CCC(=O)N1CCN(c2ccc(NC(=O)c3ccc([N+](=O)[O-])o3)cc2)CC1	-5%[9.22 µM]	1%	?	9%[10 µM]	-16%	-1%
SMILES	HTT aggregate	TSG101-PTAP inh	Epigenetic reg	HTT cytoprotect	Anesthetic bind	PINK1 expr mod
Cc1cc(C)nc(/N=C(\N)Nc2ccc(C(C)C)cc2)n1	2%[9.22 µM]	-3%	0%	20%[10 µM]	-11%	40µM*
COC(=O)/C=C/S(=O)(=O)c1ccc(NC(C)=O)cc1	10µM*	-3%	-2%	-141%	-9%	.
Cc1sc2ncnc(NCC3COc4ccccc4O3)c2c1C (centres undefined)	?	-4%	0%	30%[10 µM]	-10%	6%
Cc1onc(-c2ccccc2)c1C(=O)Nc1ncc([N+](=O)[O-])s1	.	-4%	.	.	9%	13µM*
Cc1cccc(N2C(=O)CC(Sc3nc(C)cc(C)n3)C2=O)c1 (centres undefined)	3%[9.22 µM]	-1%	-2%	3%	-3%	0%
Cc1nc2ccccc2cc1OCc1ccccc1	13µM*	-2%	1%	-23%	-11%	-2%
Cc1ccc(-n2ncc3c(NC4CCCCC4)ncnc32)cc1	.	.	3%	.	2%	4%
COc1ccc(CCNC(=S)N2CCC(Cc3ccccc3)CC2)cc1OC	22µM*	-8%	-1%	-63%	68%	1%
CCc1ccc2occ(CC(=O)Nc3ccc(OC)c(Cl)c3)c2c1	.	.	4%	.	-11%	-1%
N#C/C(=C\c1ccccc1)C(=O)Nc1cc(S(=O)(=O)N2CCOCC2)ccc1N1CCCC1	?	-8%	-1%	0.71µM*	-4%	8%
CC1CCN(C(C(=O)Nc2ccc(C(C)C)cc2)c2ccc3c(c2)OCO3)CC1 (centres undefined)	20µM*	-5%	2%	0%	-17%	?
O=C1NC(=O)C(Cc2ccc(OCCN3COc4ccccc4C3=O)cc2)S1 (centres undefined)	.	.	.	.	-11%	.
CCN1CCN(C(=O)c2sc3ncnc(NCC4CCCO4)c3c2C)CC1 (centres undefined)	.	.	.	.	.	0%
CCOC(=O)C1CCN(c2nc3ccccc3nc2C(C#N)C(=O)NCCc2ccccc2)CC1 (centres undefined)	-33%	.	2%	-20%	14µM*	.
O=C(Nc1nc(-c2cccs2)c(C(=O)C(F)(F)F)s1)c1ccccc1	10µM*	-5%	1%	.	-20%	?
CCc1ccc(NC(=O)Cn2ccn(-c3ccc(C)c(C)c3)c(=O)c2=O)cc1	.	.	0%	.	?	-1%
